From PubChem BioAssay
A selection: hits, their analogues and other compounds. The true share with any hit is near 21%.
NS1 inh – inhibitors of influenza NS1 protein function. Potency, µM (series often up to 46.1 µM), inactives show at the top dose activity, positive = more growth. AID 2326. actives 0.4% (n = 270,000); calls by dose curve; further: potency means the concentration at half of the fitted maximal effect; actives are rising curves; nearly all actives have a fitted effect of over 50% in size
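Growth recovery, yeast-based: influenza A NS1 expressed in S. cerevisiae causes slow growth, and suppressors are detected by OD600. The parent strain without NS1 is used as positive control.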
Cycloheximide cs – counter-screen for Shiga toxin inhibitors: cycloheximide protein synthesis inhibition; cell reporter, cycloheximide protein synthesis inhibition counterscreen; max response, %; actives 12% (n = 300,000); AID 2314; in the data active means max response mostly above about 13%, no sharp cut-off; inactive means mostly below about 14%; further: read at 38.3 µM for the half of the compounds with a filed dose; 0% is about no effect
Pf growth 48h – P. falciparum growth inhibition at 48 hours (one generation) | AID 504832 | actives 5.9% (n = 310,000) | Potency, µM (highest dose often 28.7 µM), for the others: top-dose activity change, negative = inhibition, hits mostly inhibitors | P. falciparum luciferase growth in erythrocytes, 48 h; further: potency means the concentration at half of the fitted maximal effect; on the % scale 0 is the no-effect control and ±100 the full control effect
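In quantitative HTS format, infected erythrocytes bearing luciferase-reporter parasites were treated for a single generation at 37 C. Luminescence after adding detection reagent served as the growth measure.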
Pf growth 96h – inhibits malaria parasite growth, 96 h | Potency, µM (series often up to 28.7 µM), for inactives: top-dose activity change, negative = inhibition, actives largely listed as inhibitors | actives 6.9% (n = 320,000) | P. falciparum luciferase reporter growth, 96 h | AID 504834; further: potency means the concentration at half of the fitted maximal effect; on the % scale 0 is the no-effect control and ±100 the full control effect
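Plates of compound plus infected erythrocytes (2% hematocrit, 0.05% parasitemia final) incubate 96 hours, 37 C, 5% CO2. Detection reagent added; reduced luminescence from the parasites' luciferase reporter flags inhibition.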
Shiga inhibitor – inhibitors of Shiga toxin in Vero cells; Vero cells, Shiga toxin protein synthesis inhibition reporter; inhibition, % at 38.7 µM; actives 9.2% (n = 290,000); AID 2315; in the data active means inhibition mostly above about 28%, no sharp cut-off; inactive means mostly below about 43%; further: 0% is about no effect
* hit, by the source's call; i = inactive; ? = inconclusive; · = no result shown; [ ] = another dose, or the depositor's remark. Unless noted, the call rests on the fitted dose curve; in most records, active means well fitted inhibition curve with a large enough effect; inconclusive means small, poorly fitted or top-dose-only effect, or another doubt; inactive means no such curve, though single readings can be large or run the other way.

SMILES	NS1 inh	Cycloheximide cs	Pf growth 48h	Pf growth 96h	Shiga inhibitor
Cc1ccc(C(=O)NC(=S)Nc2ccc(S(=O)(=O)N3CCN(C)CC3)cc2)cc1	18%	26*	?	?	18
COc1ccc(-n2c(-c3ccc(Br)cc3)c[n+]3c2CCc2ccccc2-3)cc1	11%	14*	1.9µM*	0.47µM*	1
Cc1cc(C)c2c(n1)nn1c(NCCCn3ccnc3)cc(C)nc21	-9%	-5	10%	?	3
Fc1ccc(CSc2ccc3nnc(-c4ccccn4)n3n2)cc1	·	-3	3.7µM*	3.3µM*	-6
N=C1C(c2ccccc2)=C(O)CN1c1cccc(S(=O)(=O)Nc2cccc(C(F)(F)F)c2)c1	20%	1	-6%	-27%	-16
COc1cc(OC)cc(C(=O)NC(=S)Nc2ccc(N3CCCC3)cc2)c1	13%	2	?	6%	-9
Cc1ccc(C)n1NC(=O)c1ccccc1	18%	-5	4%	?	-9
CCOc1ccc(N2C(=O)Nc3ccc(Br)cc3C2(O)C(=O)NCCCN(C)C)cc1 (configuration not stated)	5%	1	2%	?	-9
Cc1ccc2[nH]c(O)c(N=NC(=O)C(C)n3cnc4ccccc4c3=O)c2c1 (configuration not stated)	1%	-2	2%	3%	-3
Cc1cc(C(=O)Nc2ccc(N3CCCCC3)cc2)no1	-7%	16*	75%	?	39
C=CCNC(=S)Nc1ccc(Br)cc1F	-3%	19	35%	89%	1
Cc1ccc(/C=C2\SC(=S)N(/N=C/c3cc([N+](=O)[O-])ccc3O)C2=O)o1	·	19*	?	?	24
O=C(Nc1ccon1)c1ccc(Cl)c(S(=O)(=O)N2CCCCC2)c1	5%	1	?	9%	-7
CCc1ccc(OCC(=O)NC2CCCCC2)c(Br)c1	3%	-1	1%	12µM*	-17
Cc1ccc(S(=O)(=O)Nc2ccc(Cl)cn2)cc1C	9%	3	75%	37%	3
CCNc1nc2c(c(=O)n(C)c(=O)n2C)n1Cc1ccc(Cl)cc1	-4%	1	-7%	?	-6
O=C(Nc1cccc(C(=O)Nc2ccc(Cl)cn2)c1)c1ccccc1	2%	10	20%	?	58
Cc1ccc2nc(-c3ccc(NC(=O)CCS(=O)(=O)c4ccccc4)cc3)sc2c1	-6%	47*	10%	?	65*
Cc1nc2ccccc2nc1N1CCC(C)CC1	-34%	8	27%	·	11
COc1cc(C(=O)Nc2ccc3c(c2)Cc2ccccc2-3)cc(OC)c1OC	16%	0	14%	?	-10
O=C(C[n+]1ccccc1)N/N=C/c1cc(Br)ccc1O	-8%	-1	·	4.1µM*	-1
COc1ccc(CC(=O)Nc2ccc(C(=O)NC(C)(C)C)cc2)cc1OC	4%	-3	-16%	?	2
CC1Cc2cc(/C(O)=C3/C(=O)C(=O)N(CCN4CCOCC4)C3c3cccc(O)c3)ccc2O1 (configuration not stated)	-29%	62*	228%	?	91*
CCOC(=O)C1=C(C)N(c2ccccc2)C(=O)/C1=C\c1ccc(O)c(OC)c1	2.5µM*	4	?	?	-17
N=c1c(C(=O)NCCN2CCOCC2)cc2c(=O)n3ccccc3nc2n1Cc1ccc(F)cc1	4%	7	9.3µM*	10µM*	-3
SMILES	NS1 inh	Cycloheximide cs	Pf growth 48h	Pf growth 96h	Shiga inhibitor
CCOC(=O)c1c(NC(=O)CSc2nc3ccc(C)cc3[nH]2)sc2c1CC(C)(C)NC2(C)C	·	·	4.7µM*	4.7µM*	·
CCCCn1cnc2c(cnn2-c2ccc(Cl)cc2)c1=O	-1%	11*	96%	-5%	18
COc1cccc(CN2CC34CC(c5ccc(C(C)=O)cc5)C(CC3S2(=O)=O)O4)c1 (configuration not stated)	·	-4	·	·	-7
O=C(CC(=O)Nc1cccc(Cl)c1)N/N=C\c1ccccc1	-8%	13	23%	?	2
O=C(NCc1ccccn1)c1cccc(NS(=O)(=O)c2ccccc2F)c1	22%	-2	17%	?	-3
COc1ccc(-c2c(-c3cc(OC)cc(OC)c3)n(C)c3ccc(-c4ccc(SC)cc4)cc23)cc1	·	·	38%	49%	·
CNC(=S)N/N=C/c1cc(C)n(-c2ccc(Cl)c(Cl)c2)c1C	-7%	22*	15µM*	9.3µM*	52
COc1cc2c(cc1OC)C(COc1ccccc1OC)N(C(=O)C(C)C)CC2 (configuration not stated)	·	-2	?	10µM*	-11
Cc1nn(CC(O)CN2c3ccccc3Sc3ccccc32)c(C)c1Br (configuration not stated)	-81%	6	·	2.6µM*	15
COc1ccc(-c2noc(N3CCC(C(=O)Nc4ccc(F)cc4)CC3)n2)cc1	7%	-2	-18%	-5%	4
C=CCNc1nc(Cl)nc(Nc2ccc(OC)cc2)n1	-7%	22*	?	49%	64*
